# Results taken from PubChem BioAssay (NCATS).
# Results filed as inconclusive are left out. A call without a number means that no potency is given here. The source made the active and inactive calls. Calls follow the shape of the dose curve; as a rule, active = well fitted inhibition curve with a large enough effect; inconclusive = small, poorly fitted or top-dose-only effect; inactive = flat fitted curve, though single readings scatter.
# Test system: CRL-7250
# Experiment: qHTS assay to identify novel small-molecules to repurpose for Merkel cell carcinoma treatment (AID 1296009); also: nearly all actives have a fitted effect of over 60% in size
# Details: MCC and control cell lines, CellTiter-Glo viability, 72 h; series mostly up to 92 µM
# Method in brief: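 Cells were treated for 72 hr at 37 degree celsius with compounds in 8- or 11-point dose response. Viability was read by CellTiter-Glo luminescence, normalized to no-cell (cytotoxicity) and DMSO controls.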
row,SMILES,Potency
1,O=[N+]([O-])c1ccc(Oc2ccc3c(c2)CCC(c2ccccc2)O3)nc1 (stereo not drawn),inactive
2,COc1ccc(NC(=O)C2C[C@H](C)CC[C@H]2C(C)C)cc1 (stereo partly drawn),inactive
3,C[C@H]1[C@H](C)CC[C@]2(C(=O)O)CC[C@]3(C(=O)O)C(=CCC4[C@@]5(C)CC[C@H](O[C@@H]6O[C@@H](C)[C@H](O)[C@@H](O)[C@H]6O)C(C)(C)C5CC[C@]43C)[C@H]12 (stereo partly drawn),inactive
4,CO[C@@H]1CC[C@H](OC[C@]2(COC(=O)c3ccc(C)[nH]3)[C@H](OC(C)=O)CC[C@@]3(C)[C@@H]4CC=C(C)[C@@H](C5=C(O)C(=O)OC5O)[C@]4(C)CC[C@@H]32)O[C@H]1C (stereo partly drawn),inactive
5,CC(C)C1NC(=O)C(CC2(O)c3ccccc3N3C(=O)C(Cc4ccccc4)NC32)NC1=O (stereo not drawn),inactive
6,CC(C)c1ccc(NC(=O)Cn2cnc3c2c(=O)n(C)c(=O)n3C)cc1,inactive
7,C[C@@H]1CC[C@]2(C(=O)OC3OC(CO)C(O)C(O)C3O)CC[C@]3(C)C(=CCC4[C@@]5(C)CC[C@H](O)[C@](C)(C(=O)O)C5CC[C@]43C)C2[C@]1(C)O (stereo partly drawn),inactive
8,CC(=O)O[C@@H]1C[C@@H](C)[C@](O)(CCC2=CC(=O)OC2)[C@@]2(C)CCCC(C)(C)C12 (stereo partly drawn),inactive
9,Cn1c2ccc(F)cc2c2c(C(=O)N3CCCC3)cn(-c3ccccc3)c(=O)c21,inactive
10,O=C(O)Cn1nnc(-c2ccc(CN(CCCCOc3ccc(CN4CCCC4)cc3)CCc3ccccc3)cc2)n1,inactive
11,C/C=C/C=C/C(O)=C1/C(=O)[C@]2(C)C3/C(=C(O)/C=C/C=C/C)C(=O)C4(C)C1[C@]1(C)O[C@@]4(O)[C@@]3(C)O[C@@]12O,inactive
12,C[C@@H]1O[C@@H](O[C@H]2[C@@H]3C=CO[C@@H](O[C@@H]4O[C@H](CO)[C@@H](O)[C@H](O)[C@H]4O)[C@@H]3[C@@]3(CO)O[C@@H]23)[C@H](OC(=O)/C=C/c2ccc(O)c(O)c2)[C@H](O)[C@H]1O,inactive
13,CC1C(=O)OCC2=CCN3CCC(OC(=O)C(C)(O)C1(C)O)C23 (stereo not drawn),inactive
